# Laboratory results taken from the antibiotic and cytotoxicity screens of Wong et al. (2023).
# Out of some 39,000 compounds screened, about 1,500 (3.8%) were called active. The entries come from a sample that favours actives as a whole.
# System: HSkMC (human skeletal muscle cells)
# Assay: cytotoxicity call (relative viability < 0.9)
# Details: 10 µM
row,SMILES,cytotoxicity call
1,CCCCC(=O)OCC(=O)[C@]1(O)Cc2c(O)c3c(c(O)c2[C@@H](O[C@H]2C[C@H](NC(=O)C(F)(F)F)[C@H](O)[C@H](C)O2)C1)C(=O)c1c(OC)cccc1C3=O,active
2,CCOC(=O)[C@H]1C/C=C/C[C@H](C(=O)OCC)C(=O)O[C@H]2[C@@H](OC)O[C@H](CO)[C@@H](OC(=O)Nc3ccc4c(c3)OCO4)[C@@H]2OC1=O,active
3,COc1ccc(NC(=O)N(C)C[C@@H]2Oc3c(NC(=O)Nc4cccc5ccccc45)cccc3C(=O)N([C@H](C)CO)C[C@H]2C)cc1,inactive
4,Oc1ccc(O)cc1,inactive
5,C[C@@H]1CN([C@@H](C)CO)C(=O)c2cc(NC(=O)Nc3cccc4ccccc34)ccc2O[C@@H]1CN(C)C(=O)Nc1cccc2ccccc12,active
6,O=C1c2c(O)cccc2C(C2OC(CO)C(O)C(O)C2O)c2cc(CO)cc(O)c21 (stereo not drawn),inactive
7,Cc1cc(N)n(-c2nc(=O)c(C)c(C)[nH]2)n1,inactive
8,CC(C)NC(=O)N(C)C[C@H]1Oc2ccc(NC(=O)CCN3CCOCC3)cc2CC(=O)N([C@@H](C)CO)C[C@@H]1C,inactive
9,CCCc1cc(-c2nc(-c3ccc(C)cc3)cs2)ccn1,inactive
10,C[C@H](CO)N1C[C@H](C)[C@H](CN(C)S(=O)(=O)c2ccc(Cl)cc2)OCCCC[C@H](C)Oc2ccc(NC(=O)c3ccncc3)cc2C1=O,inactive
11,CN(C)CCN1C[C@H]2OCCN(Cc3cnn(C)c3)[C@H]2C1,inactive
12,C[C@H]1CN([C@@H](C)CO)C(=O)c2cc(NC(=O)Nc3ccc(C(F)(F)F)cc3)ccc2O[C@H]1CN(C)C(=O)Nc1ccc(F)cc1,inactive
13,C[C@]12C=CC(=O)N[C@@H]1CC[C@@H]1[C@@H]2CC[C@]2(C)[C@@H](C(=O)Nc3cc(C(F)(F)F)ccc3C(F)(F)F)CC[C@@H]12,inactive
14,C[C@H]1CN([C@@H](C)CO)C(=O)c2cccc(NC(=O)Nc3ccc(C(F)(F)F)cc3)c2O[C@@H]1CN(C)C(=O)Nc1ccc2c(c1)OCO2,active
15,C[C@H]1CCCCO[C@H](CN(C)C(=O)Cc2ccccc2)[C@@H](C)CN([C@@H](C)CO)C(=O)c2cc(NC(=O)Nc3ccccc3)ccc2O1,inactive
16,CCOC(=O)C1CCN(c2cn[nH]c(=O)n2)CC1,inactive
17,C[C@@H]1CCCCO[C@H](CN(C)Cc2ccncc2)[C@@H](C)CN([C@@H](C)CO)C(=O)c2cc(NC(=O)Nc3cccc4ccccc34)ccc2O1,inactive
